In PubChem BioAssay AID720647 (Broad Institute, 2013):
Hit rate of the full screen: of about 380,000 compounds, about 1,300 (0.34%) were called active. The list comes from a sample in which actives are over-represented; it also holds similar structures and randomly drawn compounds. Unmarked numbers belong to inactive results.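 Rule for the calls: active = drop in luminescence signal, shown as inhibition above about 50% in the replicate tests (limit read from the data, passing the limit was not always enough); inconclusive = probably only some replicates passing the limit; inactive = the rest.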

The molecules below were run on Drosophila bursicon receptor LGR2 (rickets) (assay: inhibitors of bursicon-induced LGR2 CRE-luciferase signal, primary screen, cell-based, HEK293, CRE-luciferase reporter, bursicon stimulation (AID 720647;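 note: agonist challenge used bursicon conditioned medium at about half maximal strength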)). Details: bursicon-stimulated, 4 h, at 9.99 µM, stronger effect = higher value.

Compound | inhibition
C[C@H](CO)N1C[C@H](C)[C@H](CN(C)CC2CC2)OCCCC[C@H](C)Oc2ccc(NC(=O)c3ccncc3)cc2C1=O | -8.96%
CC(=O)NC(c1ccccc1)c1nc(-c2ccccc2C)cs1 (configuration not stated) | -19.2%
CCN(CC)C(=O)Cn1cc(S(=O)(=O)CC(=O)NCc2ccc3c(c2)OCO3)c2ccccc21 | -11.7%
CCS(=O)(=O)N1CC2(C1)CN(S(=O)(=O)c1ccccc1)[C@H](CO)c1c2c2ccc(OC)cc2n1C | -11.1%
N#C[C@H]1[C@H](c2ccc(C#Cc3ccc(F)cc3)cc2)[C@@H](CO)N1C(=O)C1CCCC1 | 16.6%
C[C@H]1CN([C@@H](C)CO)S(=O)(=O)c2ccc(-c3cccc(C#N)c3)cc2O[C@H]1CN(C)CC1CC1 | -1.41%
C[C@H]1CN([C@@H](C)CO)C(=O)CCCn2nncc2CO[C@@H]1CN(C)S(=O)(=O)c1ccccc1C#N | -2.41%
CO[C@H]1CN(C)C(=O)c2cc(NC(=O)Nc3ccc4c(c3)OCO4)ccc2OC[C@@H](C)NC[C@@H]1C | -36.2%
COc1cc(SC)ccc1C(=O)Nc1nc(C)cs1 | 102% (active)
Clc1ccc(-c2cc(-c3ccccn3)on2)c(Cl)c1 | 80% (active)
N#C[C@@H]1[C@H](c2ccc(C#Cc3cccc(F)c3)cc2)[C@@H](CO)N1C(=O)C1CCCC1 | 82.4% (active)
Cc1noc(C)c1S(=O)(=O)N(C)C[C@@H]1Oc2ccc(NC(=O)Cn3cnnn3)cc2CC(=O)N([C@@H](C)CO)C[C@H]1C | 0.447%
Cc1ccc(S(=O)(=O)NCC[C@@H]2CC[C@@H](NC(=O)CCN3CCCCC3)[C@@H](CO)O2)cc1 | 3.54%
O=C(COC(=O)c1ccccc1)c1ccc2c(c1)OCCO2 | 66.7% (active)
COc1ccc(-c2cn(CC[C@H]3CC[C@@H](N)[C@H](CO)O3)nn2)cc1 | -5.75%
Cc1noc(C)c1NC(=O)Nc1ccc2c(c1)CC(=O)N([C@H](C)CO)C[C@@H](C)[C@@H](CN(C)S(=O)(=O)c1ccc(Cl)cc1)O2 | 4.84%
Cc1ccc2nc(-c3ccc(Br)cc3)cn2c1 | 96.2% (active)
CCC(=O)N(C)C[C@@H]1Oc2cc(-c3ccc(C#N)cc3)ccc2S(=O)(=O)N([C@@H](C)CO)C[C@@H]1C | -4.05%
COc1ccc2c3c(n(C)c2c1)[C@@H](CO)N(C(=O)Nc1ccc(F)cc1)CC31CN(C(=O)NC(C)C)C1 | -1.12%
N#C[C@@H]1[C@@H](c2ccc(C#Cc3cccc(F)c3)cc2)[C@@H](CO)N1C(=O)C1CCC1 | -19.3%
COc1ccccc1Cc1c(-c2ccc(F)cc2)nc2ccc(C)cn12 | -38.1%
COc1cccc2cc(C(=O)NCc3ccc(C)cc3)c(=N)oc12 | -0.361%
